This is a sample that favours compounds with a hit; in the whole collection about 4.4% have one here.
PfHsp90 yeast 2: growth inhibition of PfHsp90-expressing yeast, primary screen, antimalarial PfHsp90 inhibitor project, S. cerevisiae, BacTiter-Glo luminescence, single point, set 2 | inhibition, % at 9.4 µM | BacTiter-Glo ATP, 48 h; yeast lacking PDR1 and PDR3 efflux regulators | 0.32% of 310,000 active | AID 504621, 2011;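 active means every replicate shows inhibition above about 80%, whatever the replicate mean, limit read from the data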;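 further: 0% = DMSO neutral controls and 100% = 20 µM radicicol positive controls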
tim10-1 inh: growth inhibitors of tim10-1 mutant yeast, primary screen, luminescence, uHTS | S. cerevisiae tim10-1 ts strain growth, BacTiter-Glo, 24 h | inhibition, % at 20 µM | 2.2% of 330,000 active;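 active means inhibition of at least 40%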;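 further: mutant grown at 25 °C; 0% = DMSO wells with yeast and 100% = wells holding no yeast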
TIM10 inh: growth inhibitors of isogenic TIM10 control yeast, primary screen, counter-screen for tim10-1 yeast inhibitor project, luminescence, uHTS; inhibition, % at 10 µM; 1.4% of 330,000 active; S. cerevisiae TIM10 strain growth, BacTiter-Glo luminescence, 24 h;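 active means inhibition of 40% or more at the single tested concentration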;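 further: wild-type TIM10 isogenic control strain grown at permissive 25 °C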
tim23-1 inh: growth inhibitors of tim23-1 mutant yeast, primary screen, luminescence, uHTS; S. cerevisiae tim23-1 growth, BacTiter-Glo luminescence, 24 h; inhibition, % at 20 µM; AID 463212, 2010; 1.3% of 330,000 active;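 active means growth inhibition of the mutant yeast at or above 50%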;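 further: temperature-sensitive mutant grown at 25 °C; plate controls were DMSO-treated mutant yeast for no effect and medium wells lacking yeast for full effect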
SKKanGAS inh: S. pyogenes SKKanGAS growth inhibitors in kanamycin, primary screen, streptokinase expression inhibitor project, SKKanGAS strain, BacTiter-Glo luminescence. inhibition, % at 7.5 µM. 1.3% of 300,000 active. 6 h. AID 1662, 2009;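 active means mean replicate score, as percent of positive control median, at least 50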;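 further: strain carries kanamycin resistance gene driven by streptokinase promoter and grows in 40 µg/ml kanamycin; loss of luminescence reflects streptokinase promoter inhibition or plain growth inhibition; 0% = median of DMSO wells and 100% = positive control at its reference dose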
The depositor's hits bear a star; ? = inconclusive; . = no result given.

SMILES	PfHsp90 yeast 2	tim10-1 inh	TIM10 inh	tim23-1 inh	SKKanGAS inh
CCCCCCCCCC(=O)N[C@@H]1c2cc(OC)c(OC)cc2C[C@H]1OCc1ccccc1	-23	7	-4	22	.
CC(C)c1ccc2nc3sc(C(=O)N4CCc5ccccc5C4)c(N)c3cc2c1	12	22	22	24	54*
O=C(Cc1ccccc1[N+](=O)[O-])NCC(=O)c1ccc2c(c1)OCO2	-6	.	.	.	.
Cc1ccc(N=Nc2ccc(O)c3ncccc23)cc1	-42	.	.	.	109*
COC(=O)c1ccc(NS(=O)(=O)c2cc(-c3cc(C)no3)ccc2OC)cc1	-36	18	16	17	-6
C/C(=N\NC(=O)c1ccccc1N)c1ccc(NC(=O)Cc2ccccc2)cc1	-10	0	-1	7	67*
Cc1ccc(C(=O)Nc2scc(-c3ccccc3)c2C(=O)O)o1	.	6	18	5	21
CCOC(=O)C1=C(C)N=c2s/c(=C\c3ccc(O)c([N+](=O)[O-])c3)c(=O)n2C1c1ccccc1OC (centres undefined)	-27	7	13	30	58*
CC(C)(C)c1ccc(Cn2ccc(-c3ccc4c(c3)OCO4)n2)cc1	0	38	31	22	53*
Cc1cc2nc(/N=C(\N)NC(=O)C(C)C)nc(C)c2cc1C	-5	15	33	21	53*
O=C(NC(=S)NNC(=O)c1cc2ccccc2cc1O)c1ccco1	.	7	18	-18	98*
C#CCOCCOCCOCCNc1nc(N2CCN(C(=O)CCCCCCCCCCNC(=O)[C@H](CCCCN)n3cc(C[C@@H](C)CC)nn3)CC2)nc(N2CCN(C(=O)CCCCCCCCCCNC(=O)[C@H](CCCCN)n3cc(C[C@@H](C)CC)nn3)CC2)n1	47	.	.	.	?
Cc1cc(NS(=O)(=O)c2ccc(NC(=O)CSc3nc4sc(C)c(C)c4c(=O)[nH]3)cc2)no1	4	-28	-15	-15	54*
CSc1ccc(S(=O)(=O)N2CCC(C(=O)NCC3CCCO3)CC2)cc1 (centres undefined)	9	7	1	12	-6
CC(C)(C)OC(=O)[C@H](Cc1ccccc1)NC(=O)c1[nH]cnc1C(=O)Nc1cccc(Cl)c1	9	28	24	12	72*
CN(NC(=O)c1ccc(Cl)cc1)c1ncc(C(F)(F)F)cc1Cl	-13	8	9	18	-4
Cn1nccc1C(=O)Nc1sc2c(c1C#N)CCCC2	-8	21	10	26	-6
CC(C)(C)c1ccc2c(c1)OC(C(=O)N/N=C/c1ccc([N+](=O)[O-])o1)CO2 (centres undefined)	.	-49	6	28	66*
CCCOc1ccc(N2C(=O)CC(SCC(N)C(=O)OCC)C2=O)cc1 (centres undefined)	11	5	4	3	0
O=C(NNC(=O)c1cc2ccccc2[nH]1)OCc1ccccc1	-45	11	7	9	.
CCC(C)NC(=O)c1ccc(Cl)c(S(=O)(=O)Nc2ccccc2N2CCOCC2)c1 (centres undefined)	-17	2	2	12	.
COc1ccc(S(=O)(=O)N2CCCCC2)cc1NC(=O)CCNC(=O)c1ccco1	-5	9	-4	-4	.
CC(Oc1cccc(Cl)c1)C(=O)Nc1ccccc1N1CCCCC1 (centres undefined)	17	-22	-5	-4	73*
Cc1cccc(Nc2nnc(-c3ccc(N4CCOCC4)c([N+](=O)[O-])c3)c3ccccc23)c1	11	20	23	26	59*
Cc1cc(C(=O)Nc2cccc3c2O[C@@H](CN(C)S(C)(=O)=O)[C@H](C)CN([C@@H](C)CO)C3=O)n(C)n1	11	9	0	17	.
SMILES	PfHsp90 yeast 2	tim10-1 inh	TIM10 inh	tim23-1 inh	SKKanGAS inh
Cc1cc(C)c(S(=O)(=O)N2CCC(C(=O)NCc3ccncc3)CC2)c(C)c1	-7	0	17	0	-7
CCN(CC)c1ccc(NC(=O)COC(=O)COc2ccccc2[N+](=O)[O-])cc1	15	6	-1	12	0
C[C@@H]1CC[C@]2(C(=O)O)CC[C@]3(C)C(=CCC4[C@@]5(C)CC[C@H](O)[C@@](C)(C(=O)O)C5CC[C@]43C)C2[C@]1(C)O (some centres undefined)	-12	-13	-8	-6	.
CCCc1c(O)nc(SC2CC(=O)N(c3ccc(C)c(Cl)c3)C2=O)[nH]c1=O (centres undefined)	.	3	2	21	-3
O=C(COC(=O)/C=C/c1ccc(F)cc1)Nc1nnc(-c2ccccc2)o1	-44	-27	-22	-13	.
Fc1ccc(N2CCN(Cc3cn[nH]c3-c3ccccc3)CC2)cc1	31	12	9	2	52*
CC(=O)NC[C@H]1CN(c2ccc(N3CCOCC3)c(F)c2)C(=O)O1	.	13	3	25	107*
COc1cc(C)c(CN2CCN(CC(=O)Nc3ccccc3C(=O)NC3CC3)CC2)cc1OC	-8	12	2	11	.
Cc1cc(C)c(C(=O)Nc2ccc(Br)c(C(F)(F)F)c2)c(C)c1	19	29	33	24	72*
Cc1nc(-c2ccccn2)nc(N(C)c2ccccc2)c1Cl	-7	18	28	32	93*
O=S(=O)(Nc1ccc(-c2csc(-c3ccccc3)n2)cc1)c1ccc(F)cc1	.	21	38	49	98*
O=C(O)C(Cc1cccs1)c1cccs1 (centres undefined)	-1	.	.	.	.
c1ccc(-c2csc(CN3CCCCC3)n2)cc1	10	.	.	.	.
Cc1cc(C)cc(N=Cc2[nH]c3ccc(Br)c(Cl)c3c2O)c1	2	.	.	.	11
Cc1ccccc1-n1nc(C(=O)c2cccs2)cc(-c2nc3ccccc3[nH]2)c1=N	.	36	29	25	86*
Cc1ccc(C(=O)c2c(C)oc3c2C(=O)C(=O)c2ccccc2-3)cc1	.	22	23	38	93*
CN(C)c1nc(N(C)C)nc(N2CCCCC2)n1	13	-10	-15	-1	1
Cc1ccc(Nc2nc(-c3cccnc3)cs2)cc1Cl	-29	12	22	21	-4
COc1ccc(N/C=C(\C=C\C#N)S(=O)(=O)c2ccccc2)cc1	24	-17	-9	-8	0
O=C(NC(NC(=S)Nc1ccc(Cl)cc1Cl)C(Cl)(Cl)Cl)c1cccc([N+](=O)[O-])c1 (centres undefined)	.	14	2	6	106*
COc1ccc(C(=O)Nc2sc(C)c(-c3ccccc3)c2C#N)cc1OC	6	16	19	16	54*
Oc1c(Cl)cc(Cl)c2cccnc12	107*	.	.	.	87*
Oc1ccc(N=Nc2ccc3c(c2)OCO3)c2ccccc12	.	-9	-17	16	88*
Cn1c(-c2c(N)n(CCc3ccccc3)c3nc4ccccc4nc23)nc2ccccc21	-10	-29	-13	6	104*
COc1ccc(-c2oc(NC(=O)CSc3ncn[nH]3)c(C#N)c2-c2ccc(OC)cc2)cc1	-22	-3	-25	-11	70*
CCc1cc(Cn2nc(-c3ccccc3)cc2C(=O)NCc2cccc(Br)c2)on1	-4	13	15	30	.
COc1cccc(N=CNc2cccc(OC)c2)c1	9	.	.	.	.
